We go through 26 compounds from PubChem BioAssay (NCATS).

The structures appear in SMILES notation. Records with an inconclusive call do not appear. Activity calls are given as the source filed them. Calls come from the whole dose curve; as a rule, active = well fitted curve in the direction sought with a large enough effect; inconclusive = small, poorly fitted or top-dose-only effect, or another doubt; inactive = no such curve, though single readings can be large; an effect the other way counts as inactive or inconclusive.

Test [1] can be described thus: qHTS assay for measurement of the activity of small molecule inhibitors on Zika virus induced Caspase-3 activity in human astrocytoma cells (AID 1224859). A digest of the protocol: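 Human SNB-19 astrocytoma cells in RPMI 1640 with 10% FBS receive compound one hour ahead of Zika virus at 2 FFU/cell. After 6 h infection, caspase-3/7 activity is detected by Caspase-Glo luminescence.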
Background: In qHTS, concentration-response curves come from the screen itself.

A short description of test [2]: qHTS assay to identify small molecule inhibitors of chordoma cells - UCH-1 (AID 1259355). Note: nearly all actives have a fitted effect of over 55% in size. An outline of the steps:
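A 48hr growth-inhibition format: each drug tested at 15 concentrations together with added auranofin, camptothecin, doxorubicin, rubitecan and topotecan, with cell viability quantified as CellTiter-Glo luminescence.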

A short description of test [3]: qHTS assay to identify small molecule inhibitors of chordoma cells - UCH-2 (AID 1259356). Note: potency is the fitted concentration of half-maximal effect.
A short description of test [4]: NS1 protein of Zika virus - qHTS assay to identify small molecule inhibitors in human HEK 293 cells (AID 1347053). Note: series mostly up to about 46 µM; nearly all actives have a fitted effect of over 55% in size. An outline of the steps: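 TR-FRET signal from two anti-ZIKV NS1 antibodies quantified NS1 in HEK 293 cells 24 h after MR766 infection at MOI = 0.5; compounds were added 1 h before virus. Uninfected cells and infected cells defined the NS1 normalization range.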

Test [5] is described as follows: qHTS of pediatric cancer cell lines to identify multiple opportunities for drug repurposing: Primary screen for TC32 cells (AID 1347089). Note: nearly all actives have a fitted effect of over 60% in size. Note: potency is the fitted concentration of half-maximal effect. A digest of the protocol: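 qHTS, TC32, 48 h drug treatment, CellTiter-Glo luminescence as a proxy for metabolically active cells; primary top concentration 46 µM (MIPE 11-pt, NPC 8-pt); confirmatory 11-pt.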
A short description of test [6]: qHTS of pediatric cancer cell lines to identify multiple opportunities for drug repurposing: Primary screen for DAOY cells (AID 1347090). Note: nearly all actives have a fitted effect of over 55% in size. Note: potency is the fitted concentration of half-maximal effect. A digest of the protocol:
(§1)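 Eight- or eleven-point concentration series, 48 h treatment at 37 degrees C in growth media; readout CellTiter-Glo luminescence. Potency and efficacy were taken from the concentration-response curves.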

A short description of test [7]: qHTS of pediatric cancer cell lines to identify multiple opportunities for drug repurposing: Primary screen for SJ-GBM2 cells (AID 1347091). Note: potency is the fitted concentration of half-maximal effect. An outline of the steps: as §1
A short description of test [8]: qHTS of pediatric cancer cell lines to identify multiple opportunities for drug repurposing: Primary screen for A673 cells (AID 1347092). Note: nearly all actives have a fitted effect of over 45% in size. Note: potency is the fitted concentration of half-maximal effect. An outline of the steps: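 Luminescence from CellTiter-Glo, taken after 15 min at room temperature, served as the proxy for metabolically active cells following 48 h treatment. Both potency and efficacy were taken from curves fitted to the titration data.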

Test [9] can be described thus: qHTS of pediatric cancer cell lines to identify multiple opportunities for drug repurposing: Primary screen for NB-EBc1 cells (AID 1347095). Note: potency is the fitted concentration of half-maximal effect. An outline of the steps: (§2)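 Viability was measured as metabolically active cells after 48 hours of treatment, read by CellTiter-Glo luminescence. Compounds were tested at multiple final concentrations, giving concentration-response curves.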

Test [10] in a line: qHTS of pediatric cancer cell lines to identify multiple opportunities for drug repurposing: Primary screen for SK-N-MC cells (AID 1347093). Note: potency is the fitted concentration of half-maximal effect. A digest of the protocol: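 Metabolically active cells were quantified by ATP-dependent luminescence (CellTiter-Glo, 15 min at room temperature) following 48 h treatment. Cells had been plated at 500-1,000 per well and settled for 5 h beforehand.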

Test [11] is described as follows: qHTS of pediatric cancer cell lines to identify multiple opportunities for drug repurposing: Primary screen for BT-37 cells (AID 1347094). Note: potency is the fitted concentration of half-maximal effect. An outline of the steps: as §2
A short description of test [12]: P-glycoprotein substrates identified in KB-8-5-11 adenocarcinoma cell line, qHTS therapeutic library screen (AID 1346987). Note: potency is the fitted concentration of half-maximal effect; nearly all actives have a fitted effect of over 65% in size. A digest of the protocol: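 Compounds are pinned in dose-response onto KB-8-5-11 cells (500 cells/well, colchicine-free medium) and left 72 h at 37 degree C. CellTiter-Glo luminescence then yields AC50 values.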

`CCCCc1cc2ccccc2c(OCCN(C)C)n1`: the outcome in [1] was inactive. Further, the Potency entry in test [2], in test [3], in [4], in [5], in test [6] and in [7] was “inactive” in each case. In addition, the Potency result in [8] and in [9] was “inactive” in each case.
For `COC(=O)C(c1ccccc1Cl)N1CCc2sccc2C1` (centres undefined), the result in test [1] was inactive. Further, the Potency entry in test [2], in test [3], in test [4], in test [5], in test [7] and in test [8] was “inactive” in each case. Moreover, the Potency result in test [10], in test [11] and in test [9] was “inactive” in each case.
Regarding `CCN(CC)CCNc1ccc(CO)c2sc3ccccc3c(=O)c12`, the compound was called inactive in test [1]. In addition, the Potency entry in test [2] is “inactive”. Besides, the Potency in test [3] was 25.9 µM (active); in test [10], 21.1 µM (active); in test [11], 17.4 µM (active); in test [9] it was 7.5 µM (active).
Take `C#C[C@]1(O)CC[C@H]2[C@@H]3CCC4=Cc5oncc5C[C@]4(C)[C@H]3CC[C@@]21C`: the compound was classed as inactive in [1]. In addition, the Potency result in [2], in [4], in test [5] and in [6] was “inactive” in each case. Further, in test [12], the Potency was 4.61 µM (active).
In the case of `COc1cc(N)c(Cl)cc1C(=O)NC1CCN(Cc2ccccc2)CC1`, the result in test [1] was inactive. Besides, the Potency result in test [2], in [3], in test [4], in test [5], in test [6] and in test [7] was “inactive” in each case. Moreover, the Potency result in test [10], in test [11] and in test [9] was “inactive” each time.
On to `OC(C#CCN1CCCC1)(c1ccccc1)c1ccccc1`, for which the result in test [1] was inactive. Moreover, the Potency result in [2], in test [3], in [4], in test [5], in [6] and in test [8] was “inactive” throughout. Moreover, the Potency entry in [10], in test [11] and in test [9] was “inactive” each time.
In the case of `Cc1ccc2c(Br)cc(Br)c(O)c2n1`, the outcome in test [1] was inactive. For the same compound, the Potency entry in test [2], in test [3] and in [4] was “inactive” in each case. The Potency in test [6] is 8.41 µM (active); in [8], 2.66 µM (active); in [10], 11.9 µM (active); in [11] it was 8.71 µM (active); in test [9], 2.99 µM (active).
For the compound `O=c1[nH]c(=O)n([C@H]2C[C@H](O)[C@@H](CO)O2)cc1F`, the result in test [1] was inactive. For the same compound, the Potency result in test [2], in test [3] and in [4] was “inactive” throughout. The Potency in test [5] was 0.264 µM (active); in test [8] it was 0.841 µM (active); in [10], 6.68 µM (active).
As for `CC(C)n1c(/C=C/[C@@H](O)C[C@@H](O)CC(=O)O)c(-c2ccc(F)cc2)c2ccccc21`, in test [1], the result was inactive. The Potency entry in test [2], in test [3] and in test [4] was “inactive” each time. In addition, the Potency was 16.7 µM (active) in test [5]; 1.33 µM (active) in [6]; 5.31 µM (active) in [8]; 15 µM (active) in test [10]; 15.5 µM (active) in [11].
Take `CN1CCN(CCC(=O)N2c3ccccc3Sc3ccc(C(F)(F)F)cc32)CC1`: the result in test [1] was inactive. The Potency entry in [2], in [3], in test [5] and in test [6] was “inactive” throughout.
On to `O=C(N/N=C/c1ccc([N+](=O)[O-])o1)c1ccc(O)cc1`, for which, in test [1], the result was inactive. Moreover, the Potency result in [2], in test [3], in test [4] and in test [7] was “inactive” throughout.
As to `CC(C)=CCOc1ccc(/C=C/C(=O)c2ccc(OCC=C(C)C)cc2OCC(=O)O)cc1`, the outcome in [1] was inactive. The Potency entry in test [2], in test [3], in test [4], in [5] and in test [11] was “inactive” in each case.
Turning to `CC[C@H](c1ccc(O)cc1)[C@@H](CC)c1ccc(O)cc1`, the compound was called inactive in test [1]. In addition, the Potency entry in test [2], in [3] and in [4] was “inactive” each time. Also, the Potency in [7] was 3.35 µM (active).
On to `O=C1C(=O)c2ccccc2C(O)=C1C1CCC(c2ccc(Cl)cc2)CC1` (centres undefined), for which, in [1], the result was inactive. Moreover, the Potency result in test [2], in test [3], in [4], in test [5], in test [7] and in [8] was “inactive” each time. The Potency result in [10] and in test [11] was “inactive” throughout.
Regarding `CCN1CCCC(OC(=O)C(c2ccccc2)c2ccccc2)C1` (centres undefined), the result in [1] was inactive. The Potency result in [2], in test [3], in test [4], in test [5], in [6] and in test [8] was “inactive” in each case. Also, the Potency entry in test [10], in test [11] and in [9] was “inactive” each time.
With `CCc1oc2ccccc2c1C(=O)c1cc(I)c(O)c(I)c1`, the call in test [1] was inactive. For the same compound, the Potency result in test [2], in [3], in test [4], in [5], in test [8] and in test [11] was “inactive” throughout.
In the case of `O=C1[C@H](CC[C@H](O)c2ccc(F)cc2)[C@@H](c2ccc(O)cc2)N1c1ccc(F)cc1`, in [1], the compound was classed as inactive. The Potency result in [2], in test [3], in test [4], in test [5], in test [6] and in test [8] was “inactive” each time. For the same compound, the Potency result in [11] and in [9] was “inactive” each time.
For the compound `C#C[C@]1(O)CC[C@H]2[C@@H]3[C@H](C)CC4=C(CCC(=O)C4)[C@H]3CC[C@@]21C`, in [1], the call was inactive. Moreover, the Potency entry in test [2], in test [3], in [4], in test [5], in [7] and in [8] was “inactive” each time. Also, the Potency result in test [11] and in [9] was “inactive” each time.
For `C#C[C@]1(O)CC[C@H]2[C@@H]3CCc4cc(OC)ccc4[C@H]3CC[C@@]21C`, the outcome in test [1] was inactive. Also, the Potency entry in [2], in test [3], in [4], in test [5], in test [6] and in test [8] was “inactive” in each case. Also, the Potency result in test [11] and in test [9] was “inactive” throughout.
Regarding `O=C1c2cccc3c2[C@H](CCC3)CN1[C@@H]1CN2CCC1CC2`, in test [1], the call was inactive. For the same compound, the Potency entry in test [2], in test [3], in [5], in [6], in test [8] and in [9] was “inactive” each time.
Consider `Oc1ccc(Cl)cc1Cc1cc(Cl)ccc1O`, for which the compound was classed as inactive in [1]. For the same compound, the Potency entry in [2], in test [3] and in [4] was “inactive” each time. Also, the values for the Potency in [6] and in [11] were 21.1 µM (active) and 19.5 µM (active), respectively.
As to `CCc1nn(CCCN2CCN(c3cccc(Cl)c3)CC2)c(=O)n1CCOc1ccccc1`, in test [1], the compound was called inactive. For the same compound, the Potency result in test [2], in test [4] and in [5] was “inactive” throughout. In addition, in test [12], the Potency was 10.3 µM (active).
As to `CC(=O)O[C@]1(C(C)=O)CC[C@H]2[C@@H]3C=C(Cl)C4=CC(=O)CC[C@]4(C)[C@H]3CC[C@@]21C`, in test [1], the call was inactive. For the same compound, the Potency entry in test [2], in [3], in [4], in test [5], in test [6] and in test [7] was “inactive” in each case. The Potency entry in test [8] and in test [9] was “inactive” in each case.
Turning to `CCCCNc1ccc(C(=O)OCCOCCOCCOCCOCCOCCOCCOCCOCCOC)cc1`, in test [1], the result was inactive. The Potency entry in test [2], in test [3], in [4], in test [5], in [6] and in test [7] was “inactive” each time. Moreover, in test [9], the Potency entry is “inactive”.
Consider `CCCCCCCCCCCCCCC[C@H](O)[C@@H](N)CO`, for which the compound was classed as inactive in test [1]. The Potency result in test [2], in test [3], in test [4], in test [5], in test [6] and in test [8] was “inactive” in each case. Further, the Potency entry in test [10], in [11] and in [9] was “inactive” each time.
Turning to `O=C(NC1CCN(CCc2c[nH]c3ccccc23)CC1)c1ccccc1`, the compound was classed as inactive in test [1]. For the same compound, the Potency result in [2], in test [3], in test [4], in test [5], in [6] and in [8] was “inactive” in each case. Further, the Potency result in test [11] and in [9] was “inactive” each time.
